Results taken from PubChem BioAssay (NCI).
About 83,000 compounds went through this panel and 20% of them were active in at least one assay; those are over-represented in the sample as a whole.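 The endpoint reported here, percent growth, reads 100 for growth as untreated, 0 for no net growth and -100 for all cells dead.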 Activity calls are given as the source filed them. How the source made its calls: active means growth percent below 10; inactive means the rest.

test system: SK-MEL-5 melanoma; assay: NCI-60 one-dose screen, 48 h (100 = growth as untreated, 0 = no growth, -100 = all killed); conditions: 10 µM

SMILES | growth
CCCCCCCNc1nc(C=O)ncc1-c1ccc(C(F)(F)F)cc1 | 97.6% (inactive)
CCCCCCN1CCN(Cc2ccc(N(CC)CC)cc2)C(=O)C1=O | 21.4% (inactive)
O=C(Nc1cccc(-n2cc(-c3ccncc3)c(-c3ccc(O)c(Cl)c3)n2)c1)Nc1ccc(Cl)c(Cl)c1 | -47% (active)
S=C1SCC(c2ccccc2)S1 (centres undefined) | 103% (inactive)
COc1cccc(C(=O)Nc2ccc(CN3CCc4nc5cc(OC)c(OC)cc5cc43)cc2)c1 | 50.1% (inactive)
COc1ccc(-c2nn(-c3cccc(NC(=O)c4cc(C(F)(F)F)cc(C(F)(F)F)c4)c3)cc2-c2ccncc2)cc1Cl | 62.9% (inactive)
O=C(Nc1ccccc1)Nc1cccc(-n2cc(-c3ccncc3)c(-c3ccc(O)c(Cl)c3)n2)c1 | 42.8% (inactive)
N#CCCN1C/C(=C/c2ccc(Cl)cc2)C(=O)/C(=C/c2ccc(Cl)cc2)C1 | -60.6% (active)
COc1ccc(-c2nn(-c3cccc(NC(=O)c4cccc(C(F)(F)F)c4)c3)cc2-c2ccncc2)cc1Cl | 23.7% (inactive)
COc1ccc([N+](=O)[O-])c(C(=O)O)c1 | 98.5% (inactive)
CN(C)CCN=c1nc2c(c(N)n1-c1ccccc1)c(=S)n(-c1ccccc1)c(=S)n2-c1ccccc1 | -98.8% (active)
O=C(Nc1cccc(-n2cc(-c3ccncc3)c(-c3ccc(O)c(Cl)c3)n2)c1)c1cccc(C(F)(F)F)c1 | 34.6% (inactive)
COc1cccc(NC(=O)c2sc3nc4c(cc3c2N)C(O)CCC4)c1 (centres undefined) | 25.1% (inactive)
O=S(=O)(NCCCNc1nccc(-c2c(-c3ccc(F)cc3)nc3sccn23)n1)c1ccc2ccccc2c1 | 43.4% (inactive)
